Screens as filed in PubChem BioAssay.
Shown are actives, neighbours in structure and some others; about 2.6% of the full set was active somewhere.
TCR activator: activators of T cell receptors | primary human leukocytes, anti-CD3, IL-2 HTRF, 48 h | Potency, µM (top dose mostly 9.22 µM), usual class: activators | 330,000 tested, under 10 active | AID 504894
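Primary human leukocytes receive a-CD3 beads and test compound and are incubated 48 hr. Secreted IL-2 is then assayed by HTRF, measuring 665nm acceptor emission after 320nm excitation of the europium donor.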
CCT chaperon mod: modulators of cytosolic chaperonin (CCT/TRiC) activity | AID 651819 | activity change, % (concentration not given with the values), hits read low | 0.3% of 360,000 active | purified chaperonin ATPase assay, HTRF ADP detection, 30 min; in the data active means activity change below about -30%
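Enzyme 40 or 20 nM (batch-dependent) in Tris pH 7.4/KCl/MgCl2/DTT; cpd 76 uM single point; ATP 10 uM; 30 min 37 °C; Transcreener ADP HTRF detection, 30 min RT; ratio 665/615.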
AT treatment: potential ataxia-telangiectasia treatment. F2112 A-T fibroblasts, KAP-1 phosphorylation AlphaLISA; neocarzinostatin DNA damage 30 min before lysis. Potency, µM (highest dose often 57.5 µM), most hits filed as activators. 0.19% of 320,000 active; further: nearly all actives have a fitted effect of over 45% in size
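ATM-like activity read as KAP-1 phosphorylation via AlphaLISA donor/acceptor antibody pairs after lysis and 6 hr at 25C. Cells were ATM-null patient fibroblasts (F2112, hTERT), dosed 60 min, then exposed to the DSB inducer NCS for 30 min.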
Nrf2 ARE act: activates Nrf2 signaling; Potency, µM (top dose mostly 46.1 µM), actives largely listed as activators; AREc32 ARE-luciferase reporter (MCF7-derived line), luminescence, 24 h; 0.31% of 410,000 active; AID 624171; further: nearly all actives have a fitted effect of over 65% in size
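Luciferase luminescence (Steady-Glo, 30 min at room temperature) served as the read-out of ARE activation in AREc32 cells treated with compounds for 24 hr at 37 deg C.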
A549 viability: kills or reduces viability of A549 cells in Nrf2 counter-screen; A549 ARE-Fluc cells, CellTiter-Fluor viability, 18-24 h; Potency, µM (top dose mostly 46 µM), most hits filed as inhibitors; 0.16% of 390,000 active; AID 504648
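Cytotoxicity counterscreen: CellTiter-Fluor fluorescence was measured in A549 ARE_Fluc cells after 18-24 h of compound exposure in a concentration series. The subsequent BugLite luminescent read reports ARE-luciferase activity.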
Nrf2 inh: Nrf2 pathway inhibition | AID 504444 | A549 ARE-Fluc reporter, luciferase luminescence, 18-24 h | 2.1% of 360,000 active | Potency, µM (doses to about 46 µM), actives largely listed as inhibitors; further: nearly all actives have a fitted effect of over 60% in size
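In this cell-based qHTS, ARE-driven firefly luciferase in A549 cells reports Nrf2 activity; the luminescent signal after BugLite lysis is the measured value, with a prior CellTiter-Fluor read for cell health.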
Large screens that a line does not name were inactive. Unless noted, the call rests on the fitted dose curve; in most records, active means well fitted curve in the direction sought with a large enough effect; inconclusive means small, poorly fitted or top-dose-only effect, or another doubt; inactive means no such curve, though single readings can be large; an effect the other way counts as inactive or inconclusive.

COc1cccc(OCc2nc3ccccc3n2C)c1	Nrf2 inh inconclusive (no result: TCR activator, CCT chaperon mod, AT treatment)
CC(=O)Nc1ccc(NC(=O)CC(C)n2ccnc2)cc1 (stereo not given)	none
CC(C)(C)OC(=O)NCc1nnc(-c2nc3ccccc3[nH]2)o1	none (no result: TCR activator, CCT chaperon mod, AT treatment, Nrf2 ARE act)
CCOc1cc(C(=O)Nc2ccc(-c3cn4cccnc4n3)cc2)cc(OCC)c1OCC	Nrf2 inh inconclusive (no result: TCR activator, CCT chaperon mod, AT treatment)
Cc1ccc(Cn2c(NCCc3ccccc3)nc3c2c(=O)n(C)c(=O)n3C)cc1	Nrf2 inh 15µM
CCc1ccc(-c2nc(SCC(=O)NCCOC)c(-c3ccc(C)cc3)[nH]2)cc1	none (no result: TCR activator, CCT chaperon mod, AT treatment)
O=c1nc(SCc2c(F)cccc2Cl)nc(-c2ccccc2)[nH]1	CCT chaperon mod -31
COc1ccc(CNC(=O)c2cn(Cc3ccc(S(=O)(=O)N(C)C)cc3)c(=O)s2)cc1	none (no result: TCR activator, AT treatment, A549 viability, Nrf2 inh)
COc1ccc(C)cc1NC(=O)N1CCCn2nc(C)cc21	Nrf2 inh inconclusive (no result: TCR activator, CCT chaperon mod, AT treatment)
CCC1CN(C(=O)N2CCC(C(=O)NCc3ccc(N(C)C)cc3)CC2)c2ccccc2O1 (stereo not given)	none (no result: TCR activator, CCT chaperon mod, AT treatment)
COc1cc(OC)c(C(=O)C=Cc2ccc(OC)c(OC)c2)c(OC)c1	Nrf2 ARE act 11µM, Nrf2 inh inconclusive (no result: AT treatment)
CC(C)(C)CNc1nc(C#N)nc(Nc2ccccc2)n1	A549 viability inconclusive, Nrf2 inh 18.4µM (no result: TCR activator, CCT chaperon mod, AT treatment, Nrf2 ARE act)
CC1CCCCC12NC(=O)N(CC(=O)N1CCN(S(=O)(=O)c3ccc4c(c3)CCC4)CC1)C2=O (stereo not given)	none
Cc1cc2nc(/C=C/c3nc4cc(C)c(C)cc4[nH]3)[nH]c2cc1C	AT treatment 22µM
Cc1ncc(CO)c(/C=N/NC(=S)Nc2ccc(F)cc2)c1O	Nrf2 inh inconclusive
Cc1ccc(C)c(OCCn2c(C3CC(=O)N(Cc4ccc(F)cc4)C3)nc3ccccc32)c1 (stereo not given)	Nrf2 inh inconclusive (no result: TCR activator, CCT chaperon mod, AT treatment)
Cc1ccc(S(=O)(=O)N(C)CCCC(=O)Nc2ccncc2)cc1	Nrf2 inh 9.2µM
Cc1ccc(N(C(=O)CCl)C(C(=O)NC2CCCCC2)c2cccnc2)cc1C (stereo not given)	Nrf2 ARE act 14µM
CCN1/C(=C/c2ccc3ccccc3[n+]2CCCS(=O)(=O)[O-])C=Cc2cc(C)ccc21	A549 viability inconclusive
Cc1cnc(C(=O)OCC(=O)c2ccc(Cl)cc2)cn1	none
O=C(NCc1cccnc1)c1ccccc1NS(=O)(=O)c1ccc(Br)cc1	Nrf2 inh inconclusive
Cc1ccc(NC(=O)CCNS(=O)(=O)c2ccc3c(c2)CCC(=O)N3)cc1C	none
CC(C)Oc1ccc(C(=O)OC(C)C(=O)NC2CCCCC2C)cc1 (stereo not given)	none
O=c1[nH]c2cc(Cl)ccc2n(CCNc2ncc(C(F)(F)F)cc2Cl)c1=O	CCT chaperon mod -67
CCN(CC)CCC(c1ccc2c(c1)OCO2)c1c(OC)cc(OC)c2c(C)cc(=O)oc12 (stereo not given)	none (no result: TCR activator, CCT chaperon mod, AT treatment, Nrf2 ARE act)
CCOC(=O)C1CCN(S(=O)(=O)CCNC(=O)c2ccccc2)CC1	none
CCN(CC)CCNC(=O)c1cc(-c2ccc(Br)s2)nc2ccccc12	none
COCCCNC(=O)c1c(NC(=O)c2cc(=O)c3ccccc3o2)sc2c1CCCC2	Nrf2 inh inconclusive (no result: TCR activator, CCT chaperon mod, AT treatment)
O=C(Nc1cccc(-c2nc3ccccc3o2)c1)c1cccc2c(Cl)cccc12	none (no result: TCR activator, CCT chaperon mod, AT treatment)
CCOc1cc(C)nc(NCCc2ccc(OC)c(OC)c2)n1	Nrf2 inh 26µM
COc1ccc(C2c3c(nc(CCCc4ccccc4)[nH]c3=O)Oc3ccc4ccccc4c32)cc1OC (stereo not given)	none (no result: TCR activator, CCT chaperon mod, AT treatment, Nrf2 ARE act)
CC1=CC(C)(C)Nc2ccc(OC(=O)C(C)N3C(=O)c4ccccc4C3=O)cc21 (stereo not given)	Nrf2 inh 26µM
Cc1cc(C)nc(N/N=C/c2ccccc2)n1	Nrf2 inh inconclusive
O=C(CSc1nnc(CNC(=O)c2ccco2)o1)Nc1ccc(OC(F)(F)F)cc1	CCT chaperon mod -47
N#C/C(=C\c1ccc[nH]1)C(=O)Nc1ccccc1Cl	Nrf2 ARE act inconclusive
Cc1ccc2c(c1)C(c1ccccc1)N(C(=O)CC(C)C)CC(=O)N2 (stereo not given)	AT treatment 3.5µM, Nrf2 inh inconclusive
Cc1ccccc1NC(=O)c1ccc(CNS(=O)(=O)c2ccc3c(c2)C(C)(C)C(=O)N3C)cc1	none (no result: TCR activator, CCT chaperon mod, AT treatment)
O=C(/C=C/c1cccc([N+](=O)[O-])c1)N1CCOCC1	Nrf2 ARE act 13µM
COc1ccc(-c2cc(C)no2)cc1S(=O)(=O)Nc1c(C)cc(C)cc1C	none (no result: TCR activator, CCT chaperon mod, AT treatment)
O=C(Cn1c(=O)n2nc(-c3cccc(F)c3)nc2c2ccccc21)NCc1ccc(Cl)cc1	none (no result: TCR activator, CCT chaperon mod, AT treatment, Nrf2 inh)
Cc1nc(SCC(=O)Nc2ccc(F)cc2)c(C#N)c(C)c1CC(=O)c1ccc(Br)cc1	A549 viability 12µM, Nrf2 inh 13µM
c1ccc(N=NC2=NN(c3ccccc3)CS2)cc1	Nrf2 ARE act 8.9µM (no result: TCR activator, AT treatment, A549 viability, Nrf2 inh)
COc1cc(C2C(C#N)=C(N)N(Nc3ccccc3)C3=C2C(=O)CC(C)(C)C3)ccc1OCc1cccc(F)c1 (stereo not given)	A549 viability inconclusive, Nrf2 inh inconclusive
Cc1ccc(Nc2nc(C#N)nc(NC3CCCC3)n2)cc1	none (no result: TCR activator, CCT chaperon mod, AT treatment, Nrf2 ARE act)
C=CC[C@H](CC(=O)N(CCO)Cc1ccccc1)C(=O)N[C@@H](COC(=O)[C@@H](CC=C)Cc1ccc(F)cc1)Cc1c[nH]c2ccccc12	A549 viability inconclusive, Nrf2 inh 18µM
CCOC(=O)c1c(-c2ccc(C)cc2)cn2ccccc12	AT treatment 31.6µM (no result: Nrf2 inh)
COc1ccc(C2Nc3ccccc3C(=O)N2Cc2ccccc2)cc1COc1ccc(NC(=O)c2ccccc2)cc1 (stereo not given)	none (no result: TCR activator, CCT chaperon mod, AT treatment, Nrf2 ARE act)
COc1ccc(C(C)=O)cc1CSc1nc(NCc2ccccc2)c2ccccc2n1	A549 viability 23.1µM (no result: TCR activator, CCT chaperon mod, AT treatment, Nrf2 inh)
CC(C)CC(NC(=O)CCC(=O)OCC(=O)[C@@]1(O)CCC2[C@@H]3CCC4=CC(=O)C=C[C@]4(C)C3[C@@H](O)C[C@@]21C)C(=O)O (stereo not given in full)	Nrf2 inh inconclusive
CCCN1C(=O)c2[nH]nc(-c3cccc(OC)c3)c2C1c1ccccn1 (stereo not given)	none (no result: TCR activator, CCT chaperon mod, AT treatment)
